# Source: PMC7862700, “An all-to-all approach to the identification of sequence-specific readers for epigenetic DNA modifications on cytosine”
# Assays:
# Experiment in all cases: DAPPL (digital affinity profiling via proximity ligation, sequencing); 10 mM Tris-HCl pH 7.5, 50 mM NaCl, 1 mM DTT, 4% glycerol, room temperature, 30 min; GST-TFs on glutathione beads, 16-mer random dsDNA library, 0.1% formaldehyde crosslink after washing; high values mean tight binding
# FEV = biological target: T1, FEV (Homo sapiens, UniProt Q99581 1-238); settings: protein: recombinant; tags: N-terminal GST; dsDNA, one strand shown
# T1 sequence: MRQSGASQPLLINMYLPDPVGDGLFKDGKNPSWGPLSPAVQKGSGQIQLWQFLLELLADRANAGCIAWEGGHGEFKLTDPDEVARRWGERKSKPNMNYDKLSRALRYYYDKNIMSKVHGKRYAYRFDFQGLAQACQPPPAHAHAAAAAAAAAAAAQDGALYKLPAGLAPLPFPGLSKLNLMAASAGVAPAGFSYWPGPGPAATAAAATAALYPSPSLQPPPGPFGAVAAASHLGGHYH
# In short: (§1)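 The binding signal reported is, for every hexamer, its read frequency for a factor over its read frequency for the tag-only sample. Reads came from pools of yeast-expressed, GST-fused human transcription factors on glutathione beads, barcoded with DNA and mixed with that sample, which were incubated with 200 nmole of a random double-stranded 16-mer DNA library in Tris/NaCl/DTT/glycerol buffer at room temperature for 30 min. After washing, the pools were crosslinked with 0.1% formaldehyde, proximity-ligated with BsaI/T4 ligase for 1 h at 37 °C, PCR-amplified and sequenced on an Illumina NextSeq500.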
# ETV5 = ETV5 (Homo sapiens, UniProt P41161 1-510); settings: protein: recombinant; tags: N-terminal GST; dsDNA, one strand shown
# In short: as §1
# HSF1 = HSF1 (Homo sapiens, UniProt Q00613 1-529); settings: protein: recombinant; tags: N-terminal GST; chain copies: 3; dsDNA, one strand shown
# In short: as §1
# SPIC = biological target: T2, SPIC (Homo sapiens, UniProt Q8N5J4 1-248); settings: protein: recombinant; tags: N-terminal GST; dsDNA, one strand shown
# T2 sequence: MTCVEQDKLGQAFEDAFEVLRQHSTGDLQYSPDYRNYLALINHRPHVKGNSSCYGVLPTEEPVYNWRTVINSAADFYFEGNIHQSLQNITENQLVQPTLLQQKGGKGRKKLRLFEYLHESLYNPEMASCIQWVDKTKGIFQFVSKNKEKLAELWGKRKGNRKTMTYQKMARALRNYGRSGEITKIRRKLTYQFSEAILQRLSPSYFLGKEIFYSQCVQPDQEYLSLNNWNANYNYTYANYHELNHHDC
# In short: as §1
# ELF4 = ELF4 (Homo sapiens, UniProt Q99607 1-663); settings: protein: recombinant; tags: N-terminal GST; dsDNA, one strand shown
# In short: as §1
# ELK4 = biological target: T3, ELK4 (Homo sapiens, UniProt P28324-2 1-405); settings: protein: recombinant; tags: N-terminal GST; dsDNA, one strand shown
# T3 sequence: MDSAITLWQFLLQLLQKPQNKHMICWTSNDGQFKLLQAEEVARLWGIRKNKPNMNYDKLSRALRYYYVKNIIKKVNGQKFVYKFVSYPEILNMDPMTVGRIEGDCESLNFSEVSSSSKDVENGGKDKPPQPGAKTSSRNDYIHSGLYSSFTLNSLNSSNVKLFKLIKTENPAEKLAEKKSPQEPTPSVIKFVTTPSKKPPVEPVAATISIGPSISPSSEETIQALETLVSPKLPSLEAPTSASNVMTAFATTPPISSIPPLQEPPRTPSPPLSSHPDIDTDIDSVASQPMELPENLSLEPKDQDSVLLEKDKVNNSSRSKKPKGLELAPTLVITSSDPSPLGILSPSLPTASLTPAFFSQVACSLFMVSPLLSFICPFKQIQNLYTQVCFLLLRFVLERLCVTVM
# In short: as §1
# ETV2 = biological target: T4, ETV2 (Homo sapiens, UniProt O00321 1-342); settings: protein: recombinant; tags: N-terminal GST; dsDNA, one strand shown
# T4 sequence: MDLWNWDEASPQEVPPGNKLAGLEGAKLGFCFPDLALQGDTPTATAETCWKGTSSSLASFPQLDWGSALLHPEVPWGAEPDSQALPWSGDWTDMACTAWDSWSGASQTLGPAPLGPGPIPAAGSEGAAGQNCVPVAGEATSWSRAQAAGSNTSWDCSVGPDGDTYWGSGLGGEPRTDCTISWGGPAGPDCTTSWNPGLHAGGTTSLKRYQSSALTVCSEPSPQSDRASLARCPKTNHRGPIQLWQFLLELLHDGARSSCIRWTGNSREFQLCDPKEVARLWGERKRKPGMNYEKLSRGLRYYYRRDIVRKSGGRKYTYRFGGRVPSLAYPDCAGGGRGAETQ
# In short: as §1
# ELF3 = biological target: T5, ELF3 (Homo sapiens, UniProt P78545 1-371); settings: protein: recombinant; tags: N-terminal GST; dsDNA, one strand shown
# T5 sequence: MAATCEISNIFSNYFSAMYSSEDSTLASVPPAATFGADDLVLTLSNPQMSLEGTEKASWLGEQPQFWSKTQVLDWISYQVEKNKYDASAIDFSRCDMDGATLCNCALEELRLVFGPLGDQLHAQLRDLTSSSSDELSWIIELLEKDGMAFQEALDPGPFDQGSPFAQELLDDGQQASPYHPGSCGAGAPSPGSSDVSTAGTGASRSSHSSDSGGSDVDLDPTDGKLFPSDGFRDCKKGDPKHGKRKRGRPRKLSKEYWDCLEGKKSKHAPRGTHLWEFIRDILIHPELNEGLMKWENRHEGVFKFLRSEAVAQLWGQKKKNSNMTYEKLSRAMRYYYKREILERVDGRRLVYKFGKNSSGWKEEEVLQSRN
# In short: as §1
# ETV1 = ETV1 (Homo sapiens, UniProt P50549 1-477); settings: protein: recombinant; tags: N-terminal GST; dsDNA, one strand shown
# In short: as §1
# Chain of HSF1 (Q00613 whole entry): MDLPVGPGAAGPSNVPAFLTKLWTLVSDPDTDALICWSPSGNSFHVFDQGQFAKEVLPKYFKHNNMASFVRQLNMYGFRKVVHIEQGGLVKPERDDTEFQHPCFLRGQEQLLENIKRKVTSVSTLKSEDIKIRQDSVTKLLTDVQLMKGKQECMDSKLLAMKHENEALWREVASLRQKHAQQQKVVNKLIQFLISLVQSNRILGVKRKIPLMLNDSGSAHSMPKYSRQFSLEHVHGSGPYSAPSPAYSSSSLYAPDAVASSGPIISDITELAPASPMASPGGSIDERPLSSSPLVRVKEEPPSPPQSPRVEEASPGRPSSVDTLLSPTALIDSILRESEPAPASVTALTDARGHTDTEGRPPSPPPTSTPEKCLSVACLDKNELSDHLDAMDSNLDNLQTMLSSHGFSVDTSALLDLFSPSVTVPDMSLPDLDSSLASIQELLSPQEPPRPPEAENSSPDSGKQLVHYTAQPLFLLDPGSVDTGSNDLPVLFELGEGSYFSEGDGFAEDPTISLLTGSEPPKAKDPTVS
# Chain of ETV1 (P50549 whole entry): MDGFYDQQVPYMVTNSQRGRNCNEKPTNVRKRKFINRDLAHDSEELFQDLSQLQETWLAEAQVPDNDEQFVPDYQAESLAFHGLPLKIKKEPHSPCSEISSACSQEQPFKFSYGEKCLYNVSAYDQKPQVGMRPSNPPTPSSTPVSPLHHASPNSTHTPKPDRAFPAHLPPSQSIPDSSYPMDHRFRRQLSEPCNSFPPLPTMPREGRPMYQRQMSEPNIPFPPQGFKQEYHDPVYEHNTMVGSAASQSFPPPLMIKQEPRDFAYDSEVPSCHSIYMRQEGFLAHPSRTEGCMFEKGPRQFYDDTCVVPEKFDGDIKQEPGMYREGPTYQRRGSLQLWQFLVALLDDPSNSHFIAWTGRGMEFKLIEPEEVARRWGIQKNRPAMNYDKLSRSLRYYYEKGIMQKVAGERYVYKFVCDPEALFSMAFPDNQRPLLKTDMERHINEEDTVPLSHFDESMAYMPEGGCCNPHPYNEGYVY
# Chain of ETV5 (P41161 whole entry): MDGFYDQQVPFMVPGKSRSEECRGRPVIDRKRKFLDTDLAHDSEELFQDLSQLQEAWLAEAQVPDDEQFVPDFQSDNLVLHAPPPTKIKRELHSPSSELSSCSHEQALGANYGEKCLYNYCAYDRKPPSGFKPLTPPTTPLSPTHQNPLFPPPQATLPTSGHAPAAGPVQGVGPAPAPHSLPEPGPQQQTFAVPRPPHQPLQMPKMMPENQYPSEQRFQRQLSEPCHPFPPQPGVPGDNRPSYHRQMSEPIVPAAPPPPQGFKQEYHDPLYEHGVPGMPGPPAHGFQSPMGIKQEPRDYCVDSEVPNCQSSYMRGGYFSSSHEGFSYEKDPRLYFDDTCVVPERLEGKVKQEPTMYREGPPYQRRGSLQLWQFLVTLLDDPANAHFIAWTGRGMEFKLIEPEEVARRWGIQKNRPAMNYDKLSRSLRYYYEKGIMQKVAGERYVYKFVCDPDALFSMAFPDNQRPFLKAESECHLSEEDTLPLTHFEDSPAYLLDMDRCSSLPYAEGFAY
# Chain of ELF4 (Q99607 whole entry): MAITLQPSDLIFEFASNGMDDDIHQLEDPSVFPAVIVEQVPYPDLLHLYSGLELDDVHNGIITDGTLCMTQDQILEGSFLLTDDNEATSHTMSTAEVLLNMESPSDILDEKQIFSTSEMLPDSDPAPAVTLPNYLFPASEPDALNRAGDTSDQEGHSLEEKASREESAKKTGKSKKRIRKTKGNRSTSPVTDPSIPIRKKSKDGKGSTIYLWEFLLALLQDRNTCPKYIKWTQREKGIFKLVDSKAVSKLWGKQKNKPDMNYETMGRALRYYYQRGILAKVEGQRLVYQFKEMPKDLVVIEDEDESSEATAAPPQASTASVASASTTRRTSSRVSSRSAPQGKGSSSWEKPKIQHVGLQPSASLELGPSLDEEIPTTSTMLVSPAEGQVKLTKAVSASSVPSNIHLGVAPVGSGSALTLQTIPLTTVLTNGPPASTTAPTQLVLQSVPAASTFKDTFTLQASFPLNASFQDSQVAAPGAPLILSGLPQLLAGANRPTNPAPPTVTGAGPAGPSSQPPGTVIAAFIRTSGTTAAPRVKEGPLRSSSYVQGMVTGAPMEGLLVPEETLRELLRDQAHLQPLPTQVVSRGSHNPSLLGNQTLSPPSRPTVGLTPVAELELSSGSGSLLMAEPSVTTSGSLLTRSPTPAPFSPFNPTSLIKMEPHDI
sequence,measurement,setting,value
CGTCCC,binding signal,FEV,"1.34 fold enrichment (6-mer frequency, TF over GST control)"
same,binding signal,ETV5,"1.3 fold enrichment (6-mer frequency, TF over GST control)"
same,binding signal,HSF1,"1.08 fold enrichment (6-mer frequency, TF over GST control)"
same,binding signal,SPIC,"1.38 fold enrichment (6-mer frequency, TF over GST control)"
same,binding signal,ELF4,"1.27 fold enrichment (6-mer frequency, TF over GST control)"
same,binding signal,ELK4,"1.39 fold enrichment (6-mer frequency, TF over GST control)"
same,binding signal,ETV2,"1.12 fold enrichment (6-mer frequency, TF over GST control)"
same,binding signal,ELF3,"1.45 fold enrichment (6-mer frequency, TF over GST control)"
same,binding signal,ETV1,"1.34 fold enrichment (6-mer frequency, TF over GST control)"
